Assay results as given in ChEMBL document CHEMBL3988442, “University of Dundee, Small-Polar-MMV Screening Library” (2021).
The whole screen tested about 53,000 compounds, of which about 900 (1.7%) showed an effect of 50% or more. Only a selection was taken, and strong results are over-represented in it overall.

tested on: Mycobacterium tuberculosis; assay: Cornell - Phenotypic assay to identify agents that inhibit growth of Mycobacterium tuberculosis; format: functional; parameters: scale not given: direction of the effect not stated beside the values; conditions: 10 mM as filed; unlikely as a test dose

Row | SMILES | Percent Effect
1 | Cc1ccc(-c2nnc(CN3CC(n4cc(C)cn4)C3)o2)cc1 | 82.45%
2 | CC(C)c1cc(C(=O)O)nc2[nH]c(=O)[nH]c(=O)c12 | 12.95%
3 | Cc1ncc2c(n1)CN(CC(=O)Nc1c(C)nn(C)c1C)CC2 | -7.381%
4 | CN(CC(=O)Nc1ccon1)S(=O)(=O)c1cc(Cl)ccc1Cl | -21.56%
5 | CNc1cc(-c2ccccc2CN)c2cc[nH]c2n1 | 23.62%
6 | COc1ccc2c(c1)C(=O)N(C)C1(CCN(CC3CC3)CC1)N2 | -6.53%
7 | CNc1cc(C2CCCN2C(=O)c2ccc(=O)[nH]n2)ccn1.O=CO (stereo not given) | 2.671%
8 | COc1ccc(CN2CCC3(CC2)CCN(CC2CC2)C3=O)cc1.O=C(O)C(F)(F)F | 6.492%
9 | N#Cc1ncn(CCC(=O)Nc2c(Cl)cccc2Cl)n1 | 58.03%
10 | CCn1nc(C)c(C(=O)NCc2csc(C3CC3)n2)c1C | 69.61%
11 | CCCc1noc(CCC(=O)N2CCCC2c2ccsc2)n1 (stereo not given) | 22.08%
12 | Cn1ccnc1-c1ccc(NCC2COc3ccccc3O2)nn1 (stereo not given) | 75.27%
13 | O=C(NC1CCCN(CCc2ccccc2)C1)c1ccccn1 (stereo not given) | 35.43%
14 | N#Cc1ccc(S(=O)(=O)N2CC(CC(=O)O)c3ccccc32)cc1 (stereo not given) | 19.47%
15 | CCc1ncnc(N2CCOCC2C2CC2)c1F (stereo not given) | 0.2478%
16 | CN(CC1COc2ccccc2O1)C(=O)C1=NN(C)C(=O)CC1 (stereo not given) | 21.15%
17 | O=C(CNc1cc(-n2cnnn2)ccc1F)Nc1cc(F)ccc1F | 3.475%
18 | Cc1noc(-c2cnc(NC(C)C)nc2-c2ccco2)c1C | 32.42%
19 | COc1ccc(-n2cc(CNC(=O)c3ccc[nH]3)nn2)cc1 | 1.2%
20 | CCc1ccc(C(COC)NC(=O)c2ccc(C(N)=O)cc2)o1 (stereo not given) | 17.07%
21 | Cc1ccc(CN2CCC3(C2)C(=O)N(CC(C)C)c2ccccc23)s1 (stereo not given) | 50.09%
22 | Cc1noc(C)c1-c1cccc(C2CCN(S(=O)(=O)N(C)C)CC2)n1 | 42.71%
23 | Fc1cccc(N2CCCC3(CN(Cc4ccccn4)CCO3)C2)c1.O=C(O)C(F)(F)F.O=C(O)C(F)(F)F.O=C(O)C(F)(F)F (stereo not given) | 43.65%
24 | Cc1ccc(C)c(S(=O)(=O)NCCNc2ccc(-n3cccc3)nn2)c1 | 29.41%
25 | CCc1c(C)nc(-n2nc(-c3cccs3)cc2N)[nH]c1=O | 106.9%

Row | SMILES | Percent Effect
26 | Cc1cc(NCCSc2nccn2C)n2nc(C)c(C)c2n1 | 27.83%
27 | CC(C)C(=O)N1CCC(c2c(C(N)=O)sc3ccccc23)C1 (stereo not given) | -20.56%
28 | O=C(NC(Cc1ccsc1)c1nccs1)C1CC1 (stereo not given) | 1.52%
29 | COc1ccccc1NC(=O)c1ccc(C)n1C | 27.91%
30 | COc1ccccc1CC(=O)NC(C)c1nc2cccnc2n1C(C)C (stereo not given) | -9.677%
31 | COCCN1CCC(Cc2cnc(-c3ccccc3C(=O)O)cn2)CC1 | -34.65%
32 | O=C(O)C(F)(F)F.O=C(O)C(F)(F)F.c1cc(CN2C[C@@H]3OCCN(CC4CC4)[C@@H]3C2)n[nH]1 | 4.885%
33 | Cc1ccc(-c2nc(CN3C[C@@H](C)NC[C@@H]3C)c(C)o2)s1 | 12.13%
34 | O=C(NCc1ccc(Br)cc1F)C1(O)CCSCC1 | 15.88%
35 | O=C(c1cc(-c2ccn(CC3CC3)n2)n2ccccc12)N1CCCO1 | 45.3%
36 | OCc1csc(N2C[C@@H](CN3CCCCCC3)[C@@H](CO)C2)n1 | -1.997%
37 | Cc1cc(CN2CCN(CC3CC3)[C@@H]3CS(=O)(=O)C[C@@H]32)cc(C)c1O | 106.4%
38 | CCS(=O)(=O)CCN1CCC(N(C)Cc2noc(C(C)C)n2)C1 (stereo not given) | 13.23%
39 | O=C(C1CCN(c2ccnc3ccc(Br)cc23)CC1)N1CCOCC1 | -18.98%
40 | Cc1nn(C)c(C)c1C1CCCN1CCCc1nc2ccccc2o1 (stereo not given) | 65.17%
41 | COCC(=O)NC[C@]1(O)CN(Cc2ccc3c(c2)OCCO3)C[C@H]1O | 24.95%
42 | Cc1cc(C)n(C2CN(Cc3ccccn3)C2)n1 | -9.481%
43 | Cc1nc(CN2CCC3(C2)CN(C(=O)c2ccc[nH]2)C3)cs1 | 9.497%
44 | CC(=O)N1CC(C(=O)NCCc2ncc(C)s2)C1 | 6.986%
45 | Cn1nccc1-c1ncc(-c2cc(C(=O)O)n(CC3CC3)c2)cn1 | -21.93%
46 | COc1ccc(Cl)cc1CCNC(=O)NCc1ncnn1C | 19.31%
47 | Cn1nnnc1SC1CCc2ccccc2NC1=O (stereo not given) | 4.345%
48 | COC(=O)C(NC(=O)c1ccco1)c1cc(F)ccc1F (stereo not given) | 104.5%
49 | CCN(CC1CCCO1)C(=O)Nc1ccc(F)cc1OC (stereo not given) | 2.654%
50 | O=C(c1ccc(COc2ccc(Cl)cc2)o1)N1N=CCC1(O)C(F)(F)F (stereo not given) | 61.62%

Row | SMILES | Percent Effect
51 | NC(=O)C1=NC2=NS(=O)(=O)c3ccccc3N2N1Cc1ccccc1Cl | 106.2%
52 | N#Cc1cccnc1NCc1ccc(S(=O)(=O)NCC2CCCO2)cc1 (stereo not given) | -11.22%
53 | O=C1NCC2(CCCN(c3ncnc4c3CCC4)CC2)O1 (stereo not given) | 11.26%
54 | CN(C)CCn1c(=O)oc2ccc(NC(=O)CC(C)(C)C)cc21 | 16.94%
55 | CCN1CCn2c(C)cnc2C12CCN(C(=O)C(C)C)CC2.O=C(O)C(F)(F)F.O=C(O)C(F)(F)F | 14.47%
56 | COc1cccc(N2CCN(Cc3ccc4occc4c3)CC2=O)c1 | 21.65%
57 | CN1CCC(NC(=O)Nc2ccc(Br)c(F)c2)C1=O (stereo not given) | 8.703%
58 | N#Cc1ncn(CCS(=O)(=O)c2ccc(Cl)cc2)n1 | -29.79%
59 | CC(C)c1nn(C)c(N(C)C)c1CNCC(O)COc1ccccc1 (stereo not given) | 51.29%
60 | COc1ccc(CC(=O)Nc2c(C)nc(N3CCOCC3)nc2C)cc1 | 3.579%
61 | COc1ccc(CNC(=O)CNc2cc3c(cc2Cl)OCCCO3)cc1 | 53.68%
62 | COCc1nc2cc(NCc3scnc3C)ccc2o1 | 107%
63 | CCOCCOC(C)C(=O)Nc1nccn1Cc1ccccc1 (stereo not given) | 4.045%
64 | Clc1ccccc1-c1nc(CNC2CCc3ncnn3C2)co1 (stereo not given) | -41.84%
65 | CCc1nnc(NC(=O)c2c3c(nn2C2CCS(=O)(=O)C2)CCC3)s1 (stereo not given) | -18.44%
66 | Cn1ccnc1-c1ccc(NCCC2COc3ccccc3O2)nn1 (stereo not given) | 46.99%
67 | CN(Cc1nnc(C2CC2)o1)Cc1ccccc1-c1ccccc1 | 24.56%
68 | CC(C)Nc1nc(N2CCCC2)nc2c1CN(S(C)(=O)=O)CC2 | 12.79%
69 | N#CCCn1nc(C(F)(F)F)c2c1CCCC2 | -22.61%
70 | CCn1nc(C)c(CNC(=O)c2nnc3ccc(OC)cc3n2)c1C | -22.43%
71 | Cn1ccc(CNC(=O)Nc2ccc(S(=O)(=O)C(F)F)cc2)c1 | 50.21%
72 | Cc1cnn(CCNCc2csc(COc3ccccc3)n2)c1 | 79.25%
73 | CC(Cc1ccco1)NS(=O)(=O)N1CCCCC1 (stereo not given) | 35.85%
74 | CC(=O)N1CCCC1c1ccc(Br)cn1 (stereo not given) | -5.926%
75 | Cn1ncc2c(NCCCOc3cccnc3)nc(C3CCCC3)nc21 | -0.5342%

Row | SMILES | Percent Effect
76 | CCOC(=O)c1n[nH]cc1-c1cncn1CC(C)n1nc(C)cc1C (stereo not given) | -15.99%
77 | Cc1ccc(Cl)cc1N1CCN(CC(=O)NCc2ccco2)CC1 | 15.76%
78 | CNC(=O)c1cn[nH]c1C1CCN(Cc2cn(C)nc2C)C1 (stereo not given) | -22.18%
79 | c1cc(N2CCOCC(Cc3ccc4[nH]ccc4c3)C2)ncn1 (stereo not given) | 9.694%
80 | CC(C)CCN1C[C@H]2C[C@H](C(=O)Nc3cccnc3)[C@@H](C1)O2.O=C(O)C(F)(F)F.O=C(O)C(F)(F)F | 18.07%
81 | CS(=O)(=O)N1CCC(CNC(=O)c2cnccn2)CC1 | -29.61%
82 | Cc1cc(C2CCCCN2C(=O)c2cccn2C)nc2nccn12 (stereo not given) | 14.54%
83 | COc1ccc(-c2nc(CNCCn3cccn3)cs2)cc1 | 49.39%
84 | O=C(CC(SC1CCCCC1)C(=O)O)c1ccc(Br)cc1 (stereo not given) | 52.8%
85 | Nc1nnc(CCNC(=O)c2cccc(C3CCCNC3)c2)s1 (stereo not given) | 4.454%
86 | Cc1csc(CN2CCC[C@]3(C[C@H](OCC4CC4)CO3)C2)n1 | 14.79%
87 | CCc1c(C)sc(NC(=O)CN2CCN(CC)CC2)c1C(=O)OC | 85.25%
88 | CC(C)c1nc(N2CCC(N3CCCCCC3)CC2)c2cnn(C)c2n1 | 30.23%
89 | CCC(=O)N1C[C@@H](C(=O)NC)[C@H](c2ccnc(N3CCCC3)n2)C1.Cl | 24.83%
90 | CC(C)CNC(=O)c1cc2c(s1)CCN2S(C)(=O)=O | -19.48%
91 | Cc1cccc(NC(=O)[C@@H]2CCCN2Cc2ccc(C#N)cc2F)n1 | 12.34%
92 | CCC1CCCCN1C(=O)Cn1nc(-c2cc(C)oc2C)cc(N)c1=O (stereo not given) | 52.47%
93 | Cc1ccc(OCCC(=O)N2CCN(c3cnccn3)CC2)cc1C | 39.73%
94 | COCC1CN(Cc2ccc(F)cc2)Cc2nn(C)cc21.O=C(O)C(F)(F)F (stereo not given) | 21.43%
95 | COc1ccc(-n2ccc(CNCc3ccc(OC)c(O)c3)n2)cc1 | 31.15%
96 | CC(C)c1noc(CCCC(=O)Nc2cccc(F)c2)n1 | -20.44%
97 | O=C(c1nnn(-c2ccc(C(F)(F)F)cc2)n1)N1CC(O)C1 | 30.38%
98 | CN(C)C(CNC(=O)c1nc(N2CCCC2)ncc1Cl)c1ccco1 (stereo not given) | 22.7%
99 | COc1ccccc1CCN(C)C(C)c1nc(-c2cccnc2)no1 (stereo not given) | -40.91%
100 | CC(C)Nc1nc(C(=O)Nc2ccccn2)cs1 | 27.58%
